Reference: PubChem BioAssay (NCI)
The panel holds about 83,000 compounds, 20% with a hit somewhere; the sample as a whole holds those more often.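 The test compound was applied at a single concentration to cells in 96-well plates for 48 hours, and percent growth was recorded.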 The source made the active and inactive calls. How the source made its calls: active means growth percent below 10; inactive means the rest.

Columns and labels:
Experiment in all cases: NCI-60 one-dose screen, 48 h (100 = growth as untreated, 0 = no growth, -100 = all killed)
Conditions in all cases: 10 µM unless noted
T-47D breast = test system: T-47D breast
BT-549 breast = test system: BT-549 breast
MDA-MB-435 melanoma = test system: MDA-MB-435 melanoma
SW-620 colon = test system: SW-620 colon
MCF7 breast = test system: MCF7 breast
HCT-116 colon = test system: HCT-116 colon
HCC-2998 colon = test system: HCC-2998 colon
KM12 colon = test system: KM12 colon
MDA-MB-468 breast = test system: MDA-MB-468 breast

Measured: growth

CCCCCCCCOc1cccc(S(=O)(=O)Nc2ccc(C)cc2C(=O)O)c1
inactive: T-47D breast 105% | BT-549 breast 115% | MDA-MB-435 melanoma 98.5% | SW-620 colon 96.5% | MCF7 breast 89.8% | HCT-116 colon 85.1% | HCC-2998 colon 119% | KM12 colon 96.9% | MDA-MB-468 breast 81.8%

COc1ccc(CCC2c3c(cc4c(c3OC)OCO4)CCN2C)cc1 (stereo unspecified)
active: T-47D breast -43.1% | BT-549 breast -69.9% | MDA-MB-435 melanoma -66.2% | SW-620 colon -78.1% | MCF7 breast -82.3% | HCT-116 colon -58.3% | HCC-2998 colon -78.8% | KM12 colon -37.3% | MDA-MB-468 breast -81.5%

CCCCSc1nc(NCCc2c[nH]c3ccccc23)c(C#N)c(-c2ccc(F)cc2)n1
inactive: T-47D breast 48.5% | BT-549 breast 101% | MDA-MB-435 melanoma 73.1% | SW-620 colon 60.4% | MCF7 breast 44.8% | HCT-116 colon 26.5% | HCC-2998 colon 64.9% | KM12 colon 32% | MDA-MB-468 breast 69.8%

CN(C)c1nc(NCCNS(=O)(=O)c2ccc(C(=O)/C=C/c3ccc(C(F)(F)F)cc3)cc2)nc(Nc2ccc(F)cc2)n1
active: BT-549 breast -71.2% | MDA-MB-435 melanoma -81.1% | SW-620 colon -77.1% | MCF7 breast -78.6% | HCT-116 colon -59.1% | HCC-2998 colon -95.7% | KM12 colon -78.9% | MDA-MB-468 breast -23.6%
inactive: T-47D breast 15.7%

CCN(CC)CCOc1ccc(Nc2ncc3cc(-c4ccc(O)c(C#N)c4)c(=O)n(C)c3n2)cc1
inactive: T-47D breast 36.5% | BT-549 breast 112% | MDA-MB-435 melanoma 29.9% | SW-620 colon 110% | MCF7 breast 16.8% | HCT-116 colon 32.9% | HCC-2998 colon 111% | KM12 colon 72.4% | MDA-MB-468 breast 63.5%

Cc1ccc(NC(=O)[C@]23CCC(C)(C)CC2C2=CCC4[C@@]5(C)C[C@@H](O)[C@H](O)[C@@](C)(CO)C5CC[C@@]4(C)[C@]2(C)CC3)cc1 (stereo partly specified)
inactive: T-47D breast 10.4% | MDA-MB-435 melanoma 26.2% | SW-620 colon 40.1%
active: BT-549 breast 0.29% | MCF7 breast 4.26% | HCC-2998 colon -6.83% | KM12 colon -22.3% | MDA-MB-468 breast 0.813%

CCCCSc1nc(NCCc2c[nH]c3ccccc23)c(C#N)c(-c2ccccc2)n1
active: T-47D breast -0.0859% | SW-620 colon 4.59% | MCF7 breast 3.23% | HCT-116 colon 4.22% | KM12 colon 7.79% | MDA-MB-468 breast 3.04%
inactive: BT-549 breast 70.2% | MDA-MB-435 melanoma 49.2% | HCC-2998 colon 16.3%

CC(C)(C)OC(=O)/C=C/c1cccc2c1C(=O)NC(C)(c1cc3cc(Cl)ccc3oc1=O)N2 (stereo unspecified)
inactive: BT-549 breast 15.2% | MDA-MB-435 melanoma 62.2% | SW-620 colon 55.7% | MCF7 breast 17.5% | HCT-116 colon 31.5% | HCC-2998 colon 52.9% | KM12 colon 19.9% | MDA-MB-468 breast 11.6%
active: T-47D breast -3.39%

Cc1ccccc1[C@H]1C(C(=O)c2ccc(Cl)cc2)C2(N[C@@H]1c1ccccc1)C(=O)Nc1ccccc12 (stereo partly specified)
active: T-47D breast 4.15% | BT-549 breast -66% | MDA-MB-435 melanoma -62.2% | SW-620 colon 0.765% | MCF7 breast -31.7% | HCT-116 colon -84% | HCC-2998 colon -41.1% | KM12 colon -30.8% | MDA-MB-468 breast -25.6%

COc1ccc(Cc2nn(CC(=O)N/N=C/c3ccc(F)cc3)c(=O)c3c(C)noc23)cc1
inactive: BT-549 breast 43.2% | MDA-MB-435 melanoma 48.1% | SW-620 colon 61.4% | MCF7 breast 56.5% | HCC-2998 colon 39.3% | KM12 colon 73.1% | MDA-MB-468 breast 63.2%
active: T-47D breast -14.1% | HCT-116 colon 5.98%

COc1cccc(COc2ccc(NC(=O)Nc3ccc(Cl)c(C(F)(F)F)c3)cc2)c1
inactive: T-47D breast 19.5% | BT-549 breast 37.9% | MDA-MB-435 melanoma 58.9% | SW-620 colon 49.3% | MCF7 breast 24.3% | HCT-116 colon 18.8% | HCC-2998 colon 46.8%
active: KM12 colon 6.06% | MDA-MB-468 breast 2.67%

Cc1ccc([C@H]2C(C(=O)c3ccc(Cl)cc3)C3(N[C@@H]2c2ccccc2)C(=O)Nc2ccccc23)cc1 (stereo partly specified)
active: MDA-MB-468 breast 1.9%
inactive: T-47D breast 14.3% | BT-549 breast 50.7% | MDA-MB-435 melanoma 26.8% | SW-620 colon 29.9% | MCF7 breast 16% | HCT-116 colon 14% | HCC-2998 colon 23.7% | KM12 colon 25.9%

COc1cc2c(c(OC)c1OC)C(=O)CC(c1cccc(NC(=O)[C@@H](N)CC(C)C)c1)O2 (stereo partly specified)
inactive: T-47D breast 86% | BT-549 breast 94.3% | MDA-MB-435 melanoma 91.2% | SW-620 colon 107% | MCF7 breast 86.8% | HCC-2998 colon 117% | KM12 colon 97.2% | MDA-MB-468 breast 89.3%

COc1cc2oc(-c3cccc(NC(=O)[C@H](Cc4ccccc4)NC(=O)OC(C)(C)C)c3)cc(=O)c2c(OC)c1OC
inactive: T-47D breast 38.7% | BT-549 breast 28.7% | MDA-MB-435 melanoma 61.9% | SW-620 colon 43.3% | MCF7 breast 22.1% | HCT-116 colon 15.1% | HCC-2998 colon 69.6% | KM12 colon 19.5% | MDA-MB-468 breast 41.8%

Cc1ccc(C(=O)C(c2c[nH]c3ccccc23)c2c[nH]c3ccccc23)cc1
inactive: T-47D breast 45.7% | BT-549 breast 69.1% | MDA-MB-435 melanoma 19.4% | KM12 colon 26.1% | MDA-MB-468 breast 26%
active: SW-620 colon 0.879% | MCF7 breast 9.47% | HCC-2998 colon 4.87%

COc1ccc(NC(=O)[C@H](CO)NC(=O)OC(C)(C)C)cc1C(=O)Nc1cccc(C2CC(=O)c3c(cc(OC)c(OC)c3OC)O2)c1 (stereo partly specified)
inactive: T-47D breast 25.8% | BT-549 breast 12.7% | MDA-MB-435 melanoma 41.1% | SW-620 colon 73.9% | MCF7 breast 30% | HCT-116 colon 32.3% | HCC-2998 colon 83% | KM12 colon 43.8% | MDA-MB-468 breast 36.2%

O=C(CN1C(=O)/C(=C/c2ccccc2Cl)SC1=S)N1CCOCC1
inactive: T-47D breast 70.9% | BT-549 breast 119% | MDA-MB-435 melanoma 91.3% | SW-620 colon 38.6% | MCF7 breast 49.6% | HCT-116 colon 61.1% | HCC-2998 colon 124% | KM12 colon 101%
active: MDA-MB-468 breast -2.81%

N/C(=N\c1nc2ccccc2s1)NC(=O)Nc1ccccc1Br
inactive: T-47D breast 45.3%
active: BT-549 breast -7.4% | MDA-MB-435 melanoma -63.9% | SW-620 colon 5.64% | MCF7 breast 8.24% | HCT-116 colon -51.4% | HCC-2998 colon -21% | KM12 colon -48.2% | MDA-MB-468 breast -29.3%

Cc1ccc(C(SCCNCc2cc(N(C)C)ccn2)(c2ccccc2)c2ccccc2)cc1
active: T-47D breast -39% | BT-549 breast -51.8% | MDA-MB-435 melanoma -75.4% | SW-620 colon -79.4% | MCF7 breast -80.5% | HCT-116 colon -80.5% | HCC-2998 colon -93.8% | KM12 colon -40.1% | MDA-MB-468 breast -69.5%

COc1cc2oc(-c3cccc(NC(=O)[C@H](CC(N)=O)NC(=O)OC(C)(C)C)c3)cc(=O)c2c(OC)c1OC
inactive: T-47D breast 65.7% | BT-549 breast 82.6% | MDA-MB-435 melanoma 97.2% | SW-620 colon 94.5% | MCF7 breast 71.8% | HCC-2998 colon 100% | KM12 colon 87.1% | MDA-MB-468 breast 82.7%

COc1cc(/C=C2\C(=N)N=C(SCc3nc4ccccc4[nH]3)NC2=O)ccc1O
inactive: T-47D breast 99.8% | BT-549 breast 107% | MDA-MB-435 melanoma 99.7% | SW-620 colon 95.6% | MCF7 breast 93.7% | HCT-116 colon 99.8% | HCC-2998 colon 105% | KM12 colon 106% | MDA-MB-468 breast 106%

COc1ccc2[nH]c(O)c(N=NC(=O)Cn3c(-c4ccccc4)nc4cc(C)ccc43)c2c1
active: BT-549 breast -61.7% | HCT-116 colon -72.7%
inactive: T-47D breast 30.3% | MDA-MB-435 melanoma 43.7% | SW-620 colon 47.2% | MCF7 breast 33% | HCC-2998 colon 18.9% | KM12 colon 47.3% | MDA-MB-468 breast 34.4%

Cc1cc(C)cc(NC(=O)Cn2cc(COn3nnc4ccccc43)nn2)c1
inactive: T-47D breast 100% | BT-549 breast 108% | MDA-MB-435 melanoma 100% | SW-620 colon 115% | MCF7 breast 99.5% | HCT-116 colon 103% | HCC-2998 colon 104% | KM12 colon 114% | MDA-MB-468 breast 98.7%

COc1cc(NC(=O)c2cccc(C3CCc4c(cc(OC)c(OC)c4OC)O3)c2)cc(OC)c1OC (stereo unspecified)
active: BT-549 breast -6.89% | MDA-MB-435 melanoma 2.46% | MCF7 breast 3.71% | KM12 colon 0.726%
inactive: T-47D breast 14.5% | SW-620 colon 46.1% | HCC-2998 colon 64.8% | MDA-MB-468 breast 29.3%

COc1cc(/C=C/C(=O)c2ccc(C)cc2)ccc1Oc1nc(Nc2ccc(F)cc2)nc(N(C)C)n1
inactive: T-47D breast 15.4% | MDA-MB-435 melanoma 53.9% | MCF7 breast 11.9% | HCC-2998 colon 91.9% | KM12 colon 65.4% | MDA-MB-468 breast 40.1%
active: BT-549 breast -30.1% | SW-620 colon 6.82%

COc1ccc(-c2ccnc(SCc3cc4cc(OC)ccc4[nH]c3=O)n2)cc1
active: T-47D breast 2.83% | BT-549 breast -3.12% | MDA-MB-435 melanoma 1.18% | MDA-MB-468 breast -26.3%
inactive: SW-620 colon 22.2% | HCT-116 colon 11% | HCC-2998 colon 35% | KM12 colon 24.2%

NS(=O)(=O)c1ccc(CCNC(=O)CSc2ccc(-c3ccc(Br)cc3)nn2)cc1
inactive: T-47D breast 41.2% | BT-549 breast 39.5% | MDA-MB-435 melanoma 59.1% | SW-620 colon 72.2% | HCT-116 colon 21.3% | HCC-2998 colon 92.5% | KM12 colon 66.4% | MDA-MB-468 breast 20.8%

COc1ccc2[nH]c(=O)c(CSc3nccc(-c4ccc(OC)c(OC)c4)n3)cc2c1
active: T-47D breast -2.81% | BT-549 breast -43.8% | HCT-116 colon 8.21% | MDA-MB-468 breast -12.3%
inactive: MDA-MB-435 melanoma 11.4% | SW-620 colon 44.5% | HCC-2998 colon 26.3% | KM12 colon 32.2%

CCCSc1nc(Nc2ccc(S(N)(=O)=O)cc2)c(C#N)c(-c2ccc(Cl)cc2)n1
active: HCT-116 colon -67.1% | HCC-2998 colon 8.65%
inactive: T-47D breast 86.5% | BT-549 breast 77.7% | MDA-MB-435 melanoma 48% | SW-620 colon 37.6% | KM12 colon 41.7% | MDA-MB-468 breast 17.3%
